Hits are enriched below; roughly 14% of the tested compounds scored in any of these assays.
HCMV inh: human cytomegalovirus inhibition. HFF cells, HCMV-luciferase reporter, 72 h; active compounds read low. activity change, negative = inhibition, % at 57.5 µM. actives 4.5% (n = 410,000); in the data active = activity change below about -60%; inconclusive = no clear call, values can overlap the other calls; inactive = above about -39%
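Human foreskin fibroblasts infected with luciferase-reporter HCMV at MOI 1 PFU/cell, compounds at two doses. Luciferase measured 72 h post infection; normalized to buffer-only basal and Salinomycin (10uM) controls.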
Sm TGR block: inhibitors of Schistosoma mansoni thioredoxin glutathione reductase; Q962Y6; purified TGR, DTNB reduction, TNB absorbance 405 nm; Potency, µM (titrated, usually from 114 µM), for inactives: top-dose activity change, negative = inhibition, usual class: inhibitors; actives 3% (n = 360,000); also: potency is read from the fitted curve at half-maximal effect; nearly all actives have a fitted effect of over 60% in size
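Kinetic colorimetric format: TGR-catalysed, NADPH-driven DTNB reduction monitored via TNB absorbance. Enzyme dispensed at 20 nM; compound exposure 15 min at room temperature before reaction start.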
Pf growth 96h: inhibits malaria parasite growth, 96 h; Potency, µM (titrated, usually from 28.7 µM), for the others: at the highest dose activity change, negative = inhibition, most hits filed as inhibitors; AID 504834; actives 6.9% (n = 320,000); P. falciparum luciferase reporter growth, 96 h; also: potency is read from the fitted curve at half-maximal effect
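Cell-based qHTS: luciferase-tagged P. falciparum in erythrocytes (2% hematocrit, 0.05% parasitemia final) incubated with compounds for 96 hours, 37 C, 5% CO2; luciferase detection reagent then added and luminescence measured.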
Giardia FBPA inh: Giardia lamblia aldolase inhibition | A8B2U2 | Potency, µM (titrated, usually from 59.6 µM), inactives show at the top dose activity, negative = inhibition, usual class: inhibitors | AID 2451 | purified Giardia FBPA | actives 0.71% (n = 290,000); also: potency is read from the fitted curve at half-maximal effect; nearly all actives have a fitted effect of over 55% in size
Target sequence (A8B2U2 whole entry, looked up): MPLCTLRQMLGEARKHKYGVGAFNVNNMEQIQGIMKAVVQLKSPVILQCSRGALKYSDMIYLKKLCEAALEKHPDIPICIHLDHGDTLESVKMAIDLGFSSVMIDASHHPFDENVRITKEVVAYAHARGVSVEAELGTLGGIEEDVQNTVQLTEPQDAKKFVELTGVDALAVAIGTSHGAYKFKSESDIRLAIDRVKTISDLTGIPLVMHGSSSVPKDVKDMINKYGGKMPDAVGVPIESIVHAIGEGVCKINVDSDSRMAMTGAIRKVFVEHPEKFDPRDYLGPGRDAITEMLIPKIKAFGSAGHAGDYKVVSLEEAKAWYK
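40 nM FBPA preincubated 10 min at RT with compound (up to 57.5 uM final), then substrate plus GAPDH/TPI/NAD/arsenate coupling and diaphorase/resazurin added. Fluorescence read after 20 min at RT, 525/598 nm.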
Pf growth 48h: inhibits P. falciparum growth in the first generation, 48 h; actives 5.9% (n = 310,000); P. falciparum luciferase growth in erythrocytes, 48 h; Potency, µM (doses to about 28.7 µM), for inactives: at the top dose activity change, negative = inhibition, actives largely listed as inhibitors; AID 504832; also: potency is read from the fitted curve at half-maximal effect
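Read-out is firefly luciferase luminescence from an integrated reporter in P. falciparum, so falling signal marks reduced parasite growth. Infected erythrocytes were at 2% hematocrit and 0.1% parasitemia (final) in Albumax-supplemented RPMI 1640.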
* hit, by the source's call; [ ] = dose if it differs, or a comment. Unless noted, calls follow the shape of the dose curve; as a rule, active = well fitted curve in the direction sought with a large enough effect; inconclusive = small, poorly fitted or top-dose-only effect, or another doubt; inactive = no such curve, though single readings can be large; an effect the other way counts as inactive or inconclusive. % is scaled to controls: 0 for no effect and ±100 for the full control effect.

Results for CCN(CC)S(=O)(=O)c1ccc2c(c1)c(=O)c(C(=O)N1CCN(c3cccc(C)c3)C(C)C1)cn2C (centres undefined) ?
HCMV inh: 13.1; Sm TGR block: 5.9%

How did O=C1c2ccccc2C(=O)C1c1ccc(O)cc1 do in these assays?
HCMV inh: -61.4*; Sm TGR block: -22.0%; Pf growth 96h: inconclusive; Giardia FBPA inh: 4.0%; Pf growth 48h: 29.7%

Results for COc1cccc(Nc2cc3c(cn2)cc(-c2cnn(C)c2)n3C)c1 ?
HCMV inh: -15.5

How did CC(C)Oc1ccc(/C(O)=C2/C(=O)C(=O)N(CCN3CCNCC3)C2c2cccc([N+](=O)[O-])c2)cc1 (centres undefined) do in these assays?
HCMV inh: 41.3; Sm TGR block: inconclusive; Pf growth 96h: 131.5%; Giardia FBPA inh: 13.2%; Pf growth 48h: 9.3%

Results for CCCOc1ccc(Oc2nc(-c3ccncc3)nc3ccccc23)cc1 ?
HCMV inh: -6.7; Sm TGR block: 1.9%; Pf growth 96h: 1.04µM*; Giardia FBPA inh: 3.1%; Pf growth 48h: 1.31µM*

How did COc1cc(C2NC(=O)CCC2[N+](=O)[O-])cc(Br)c1OC (centres undefined) do in these assays?
HCMV inh: -30.9; Sm TGR block: 4.8%; Pf growth 96h: -4.4%; Giardia FBPA inh: -3.7%; Pf growth 48h: -23.7%[0.00184 µM]

How did CC(=O)c1c(C)nc(Nc2nc3ccccc3s2)nc1C do in these assays?
HCMV inh: 125.9; Sm TGR block: 6.5%; Pf growth 96h: inactive; Giardia FBPA inh: 2.3%; Pf growth 48h: 309.9%

How did CCCCn1c(N)c(N(CCOC)C(=O)c2cccc(S(=O)(=O)N(C)c3ccc(C)cc3)c2)c(=O)[nH]c1=O do in these assays?
HCMV inh: 5.1; Sm TGR block: 5.3%; Pf growth 96h: 9.28µM*; Pf growth 48h: 6.57µM*

What do the screens show for `Cc1nc(S(=O)(=O)c2ccc(Cl)cc2)c(NCc2ccccc2)o1`?
HCMV inh: 22.0; Sm TGR block: 39.8µM*; Giardia FBPA inh: -6.1%

How did COc1ccc(C(=O)OCc2nnc(-c3ccccc3)o2)cc1S(=O)(=O)N1CCOCC1 do in these assays?
HCMV inh: -32.8; Sm TGR block: -1.6%; Pf growth 96h: 7.5%; Pf growth 48h: 16.1%

Results for C[C@H]1CN([C@@H](C)CO)C(=O)c2cccc(NC(=O)C3CC3)c2O[C@H]1CN(C)Cc1ccc(C(F)(F)F)cc1 ?
HCMV inh: -88.4*

What do the screens show for `CC(=O)Nc1ccc(NC(=O)COC(=O)c2c3c(nc4ccccc24)CCN(Cc2ccccc2)C3)cc1`?
HCMV inh: 25.7; Sm TGR block: -7.2%; Pf growth 96h: 5.86µM*; Giardia FBPA inh: -5.5%; Pf growth 48h: 10.4µM*

Results for CN1CN(C)c2cccc3cccc1c23 ?
HCMV inh: 7.3; Sm TGR block: -7.2%; Pf growth 96h: 4.15µM*; Giardia FBPA inh: -13.9%; Pf growth 48h: inconclusive

How did O=C1NC(=O)C2(Cc3ccccc3N3CCCC32)C(=O)N1c1ccccc1 (centres undefined) do in these assays?
HCMV inh: 75.2; Sm TGR block: inconclusive; Pf growth 96h: inconclusive; Giardia FBPA inh: -10.0%; Pf growth 48h: -12.7%

Results for COc1ccc(CCC(=O)Nc2nc(-c3ccncc3)cs2)cc1 ?
Sm TGR block: 10.2%; Pf growth 96h: inconclusive; Giardia FBPA inh: -0.1%; Pf growth 48h: inconclusive

Results for Cc1ccc(C)c(OCCCCn2ccnc2)c1 ?
HCMV inh: inconclusive; Sm TGR block: 2.9%; Pf growth 96h: 13.1µM*; Giardia FBPA inh: 2.1%

What do the screens show for `Cc1ccc(-n2nnnc2SC(C)C(=O)Nc2ccccc2-c2ccccc2)cc1` (centres undefined)?
HCMV inh: -61.1*; Sm TGR block: 2.4%; Pf growth 96h: 9.28µM*; Giardia FBPA inh: -1.0%; Pf growth 48h: inconclusive

What do the screens show for `COc1ccc2[nH]c(=O)c(CN(Cc3cccs3)C(=S)Nc3cccc(C)c3)cc2c1`?
HCMV inh: -65.7*; Sm TGR block: -6.8%; Pf growth 96h: inconclusive; Giardia FBPA inh: 2.3%; Pf growth 48h: 14.7µM*
